Measured values: PubChem BioAssay (NCATS)
“And” between values parts separate entries of the source, which are not always exact repeats. Equal entries are not always repeated. Results filed as inconclusive are left out. The source made the active and inactive calls. Unless noted, calls follow the shape of the dose curve; as a rule, active = well fitted cell-killing curve with a large enough effect; inconclusive = small, poorly fitted or top-dose-only effect; inactive = flat fitted curve, though single readings scatter. Peptide text beside a SMILES is read from it.

Assays:
[1] = qHTS Assay for Lipid Storage Modulators (AID 1519; calls by dose curve; as to activity change, negative = inhibition: % is scaled to controls: 0 for no effect and ±100 for the full control effect); conditions: Drosophila S3 cells, BODIPY lipid droplet/cell ratio, laser cytometry, cells loaded with oleic acid
In short: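 Cells seeded at 5,000 per well were treated with compounds over a concentration series and loaded with oleic acid (400 uM, as added). Lipid droplet fluorescence (488 nm excitation, 500-530 nm channel) was read by laser-scanning cytometry and normalized to 20 uM Triacsin C.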

[2] = Cell Viability - LYMP2-008 (AID 980); conditions: LYMP2-008 lymphoblastoid cell viability, qHTS; series mostly up to 92.2 µM; also: nearly all actives have a fitted effect of over 60% in size; also: potency is read from the fitted curve at half-maximal effect
In short: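 Acute cytotoxicity is scored as concentration-dependent loss of cellular ATP in a human lymphoblastoid line after 24 hr treatment at 37 C. ATP is quantified by luciferase luminescence.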

[3] = Cell Viability - LYMP2-010 (AID 981); conditions: LYMP2-010 lymphoblastoid cell viability, qHTS; series mostly up to 92.2 µM;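 also: cells exposed to compound for 24 hours at 37 °C; nearly all actives have a fitted effect of over 55% in size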; also: potency is read from the fitted curve at half-maximal effect
In short: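 Acute toxicity is scored as a concentration-dependent loss of cellular ATP in human lymphoblastoid cells after 24 hr compound exposure in complete medium. Tetraoctylammonium bromide is the positive control.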

[4] = Cell Viability - LYMP2-012 (AID 982); conditions: LYMP2-012 lymphoblastoid cell viability qHTS; series mostly up to 92.2 µM;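 also: cellular ATP by luciferase luminescence where a drop means cytotoxicity; cells exposed to compound for one day before reading; nearly all actives have a fitted effect of over 55% in size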; also: potency is read from the fitted curve at half-maximal effect
[5] = Cell Viability - LYMP2-014 (AID 983); conditions: LYMP2-014 lymphoblastoid cells, viability qHTS; series mostly up to 92.2 µM;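 also: cells exposed to compound for 24 h at 37 °C; plate controls were DMSO only for no effect and 92 µM tetraoctylammonium bromide for full effect; nearly all actives have a fitted effect of over 50% in size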
In short: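 Decrease in intracellular ATP after 24 hr treatment at 37 C, measured by luciferase luminescence, indicated cytotoxicity. Concentration-response data were fitted with the standard Hill equation to give AC50.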

[6] = Cell Viability - LYMP2-016 (AID 984); conditions: LYMP2-016 lymphoblastoid cell viability, qHTS; series mostly up to 92.2 µM;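 also: cells exposed to compound for 24 hours at 37 °C; % is scaled to controls: 0 for no effect and ±100 for the full control effect; nearly all actives have a fitted effect of over 55% in size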
In short: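 Human lymphoblastoid cells (LYMP2-016), 2500/well in complete medium, preincubated 5 hr at 37 C, then compound-treated 24 hr at 37 C. Intracellular ATP read by CellTiter-Glo luminescence after 30 min at room temperature; AC50 from Hill-equation concentration-response fits.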

[7] = Cell Viability - LYMP2-018 (AID 985); conditions: LYMP2-018 lymphoblastoid cells, viability (qHTS); series mostly up to 92.2 µM;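 also: compound exposure lasted 24 hr at 37 °C; plate controls were DMSO only for no effect and tetraoctylammonium bromide at 92 µM for full effect; nearly all actives have a fitted effect of over 50% in size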
In short: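 Acute cytotoxicity is scored as a concentration-dependent drop in intracellular ATP after 24 hr exposure of the lymphoblastoid line in complete culture medium, measured by luciferase luminescence. Potency is expressed as AC50 from Hill modelling.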

[8] = Cell Viability - LYMP2-020 (AID 986); conditions: series mostly up to 92.2 µM;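 also: cells exposed to compound for 24 h at 37 °C; plate controls were DMSO only for no effect and tetraoctylammonium bromide at 92 µM for full effect; nearly all actives have a fitted effect of over 55% in size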
In short: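 Acute cytotoxicity in a human lymphoblastoid line is scored as a concentration-dependent fall in cellular ATP after 24 hr at 37 C in complete medium. The positive control is tetraoctylammonium bromide, and potency is given as Hill-fit AC50.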

[9] = Cell Viability - LYMP2-022 (AID 987); conditions: LYMP2-022 lymphoblastoid cell viability; series mostly up to 92.2 µM; also: nearly all actives have a fitted effect of over 55% in size; also: potency is read from the fitted curve at half-maximal effect
In short: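 Acute toxicity in a human lymphoblastoid line is scored as decreased intracellular ATP after 24 hr compound treatment at 37 C. ATP is measured by CellTiter-Glo luminescence; curves are fitted with the Hill equation to give AC50.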

[10] = Cell Viability - LYMP2-024 (AID 988); conditions: LYMP2-024 lymphoblastoid cell viability; series mostly up to 92.2 µM;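 also: plate controls were DMSO only for no effect and 92 µM tetraoctylammonium bromide for full effect; nearly all actives have a fitted effect of over 60% in size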
In short: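 Acute toxicity is measured as concentration-dependent loss of intracellular ATP in a human lymphoblastoid line treated 24 hours at 37 C. Luciferase luminescence quantifies ATP; AC50 values come from standard Hill-equation modelling.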

[11] = Cell Viability - LYMP2-026 (AID 989); conditions: LYMP2-026 lymphoblastoid cell viability, qHTS; series mostly up to 92.2 µM;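 also: cells exposed to compound for 24 h at 37 °C; % is scaled to controls: 0 for no effect and ±100 for the full control effect; nearly all actives have a fitted effect of over 50% in size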
In short: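 Concentration-dependent loss of intracellular ATP in human lymphoblastoid cells after 24 hr at 37 C, quantified by luciferase luminescence. AC50 derived from standard Hill equation.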

[12] = Cell Viability - LYMP1-002 - Assay at 24 hr (AID 993); conditions: LYMP1-002 lymphoblastoid cells viability; series mostly up to 92.2 µM; also: % is scaled to controls: 0 for no effect and ±100 for the full control effect
In short: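 qHTS, LYMP1-002 lymphoblastoid, 24 h cpd, 37 C, CellTiter-Glo ATP luminescence; AC50 via Hill eq.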

[13] = measured here: cell count channel max response
[14] = measured here: lipid channel max response

CC1(C)S[C@@H]2[C@H](NC(=O)[C@@H](NC(=O)N3CCNC3=O)c3ccccc3)C(=O)N2[C@H]1C(=O)O
inactive: activity change, negative = inhibition ([1]; at 25.7 µM (top of the series)) -1.89%
-12.9%: max response [1, 13]
-11.6%: max response [1, 14]

O=C(O)CN(CCN(CC(=O)O)CC(=O)O)CC(=O)O
6.6%: max response [1, 14]
inactive: activity change, negative = inhibition ([1]; at 57.5 µM (top of the series)) 6.6%
-1.95%: max response [1, 13]

Cc1c(C)c2c(c(C)c1O)CC[C@@](C)(CCC[C@H](C)CCC[C@H](C)CCCC(C)C)O2
-14.3%: max response [1, 14]
-14.2%: max response [1, 13]
inactive: activity change, negative = inhibition ([1]; at 57.5 µM (top of the series)) 0.911%

CCC(=O)NCCC1CCc2ccc3c(c21)CCO3 (centres undefined)
9.34%: max response [1, 13]
23.8%: max response [1, 14]
inactive: activity change, negative = inhibition ([1]; at 57.5 µM (top of the series)) 11.3%

Cc1ccccc1
inactive: Potency [2] | Potency [3] | Potency [4] | Potency [5] | Potency [6] | Potency [7] | Potency [8] | Potency [9] | Potency [10] | Potency [11] | outcome [12]

CCOC(C)=O
inactive: Potency [2] | Potency [3] | Potency [4] | Potency [5] | Potency [6] | Potency [7] | Potency [8] | Potency [9] | Potency [10] | Potency [11] | outcome [12]

CC(O)CO (centres undefined)
inactive: Potency [2] | Potency [3] | Potency [4] | Potency [5] | Potency [6] | Potency [7] | Potency [8] | Potency [9] | Potency [10] | Potency [11] | outcome [12]

CC(=O)N[C@@H](CC(=O)O)C(=O)N[C@@H](CCC(=O)O)C(=O)O (Ac-Asp-Glu-OH)
-7.7% and 26.3%: max response [1, 14]
-8.34% and 14.1%: max response [1, 13]
inactive: activity change, negative = inhibition ([1]; at 25.7 µM (top of the series)) -3.36% | activity change, negative = inhibition ([1]; at 57.5 µM (top of the series)) 6.33%

CCCCCCCC/C=C\CCCCCCCC(=O)O
inactive: Potency [2] | Potency [3] | Potency [4] | Potency [5] | Potency [6] | Potency [7] | Potency [8] | Potency [9] | Potency [10] | Potency [11] | outcome [12]

CC(C)(C)NC(=O)[C@@H]1C[C@@H]2CCCC[C@@H]2CN1C[C@@H](O)[C@H](Cc1ccccc1)NC(=O)[C@H](CC(N)=O)NC(=O)c1ccc2ccccc2n1
active: Potency [2] 50.1 µM | Potency [3] 50.1 µM | Potency [4] 50.1 µM | Potency [9] 50.1 µM
